The values that follow come from PubChem BioAssay AID449739 (Vanderbilt High Throughput Screening Facility, 2010).

The whole screen tested about 100,000 compounds, of which about 4,200 (4.2%) were called active. The sample as a whole holds a higher share of actives than the screen did. Values without a mark were called inactive.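 The calls were made as follows: active = single-dose well whose peak fluorescence ratio is a statistical outlier from its plate by either plate-standardised score or position-corrected B-score; inactive = the rest.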

This test deals with Voltage-dependent T-type calcium channel subunit alpha-1H (Homo sapiens) (UniProt O95180). Briefly: Cav3.2 calcium influx blockers – cell-based, Fluo-4 calcium fluorescence, FDSS, MLSMR library, primary screen (AID 449739). To be noted: Cav3.2-expressing cells, at 10 µM, stronger effect = lower value.
Voltage-dependent T-type calcium channel subunit alpha-1H (Homo sapiens), sequence (O95180 whole entry, looked up): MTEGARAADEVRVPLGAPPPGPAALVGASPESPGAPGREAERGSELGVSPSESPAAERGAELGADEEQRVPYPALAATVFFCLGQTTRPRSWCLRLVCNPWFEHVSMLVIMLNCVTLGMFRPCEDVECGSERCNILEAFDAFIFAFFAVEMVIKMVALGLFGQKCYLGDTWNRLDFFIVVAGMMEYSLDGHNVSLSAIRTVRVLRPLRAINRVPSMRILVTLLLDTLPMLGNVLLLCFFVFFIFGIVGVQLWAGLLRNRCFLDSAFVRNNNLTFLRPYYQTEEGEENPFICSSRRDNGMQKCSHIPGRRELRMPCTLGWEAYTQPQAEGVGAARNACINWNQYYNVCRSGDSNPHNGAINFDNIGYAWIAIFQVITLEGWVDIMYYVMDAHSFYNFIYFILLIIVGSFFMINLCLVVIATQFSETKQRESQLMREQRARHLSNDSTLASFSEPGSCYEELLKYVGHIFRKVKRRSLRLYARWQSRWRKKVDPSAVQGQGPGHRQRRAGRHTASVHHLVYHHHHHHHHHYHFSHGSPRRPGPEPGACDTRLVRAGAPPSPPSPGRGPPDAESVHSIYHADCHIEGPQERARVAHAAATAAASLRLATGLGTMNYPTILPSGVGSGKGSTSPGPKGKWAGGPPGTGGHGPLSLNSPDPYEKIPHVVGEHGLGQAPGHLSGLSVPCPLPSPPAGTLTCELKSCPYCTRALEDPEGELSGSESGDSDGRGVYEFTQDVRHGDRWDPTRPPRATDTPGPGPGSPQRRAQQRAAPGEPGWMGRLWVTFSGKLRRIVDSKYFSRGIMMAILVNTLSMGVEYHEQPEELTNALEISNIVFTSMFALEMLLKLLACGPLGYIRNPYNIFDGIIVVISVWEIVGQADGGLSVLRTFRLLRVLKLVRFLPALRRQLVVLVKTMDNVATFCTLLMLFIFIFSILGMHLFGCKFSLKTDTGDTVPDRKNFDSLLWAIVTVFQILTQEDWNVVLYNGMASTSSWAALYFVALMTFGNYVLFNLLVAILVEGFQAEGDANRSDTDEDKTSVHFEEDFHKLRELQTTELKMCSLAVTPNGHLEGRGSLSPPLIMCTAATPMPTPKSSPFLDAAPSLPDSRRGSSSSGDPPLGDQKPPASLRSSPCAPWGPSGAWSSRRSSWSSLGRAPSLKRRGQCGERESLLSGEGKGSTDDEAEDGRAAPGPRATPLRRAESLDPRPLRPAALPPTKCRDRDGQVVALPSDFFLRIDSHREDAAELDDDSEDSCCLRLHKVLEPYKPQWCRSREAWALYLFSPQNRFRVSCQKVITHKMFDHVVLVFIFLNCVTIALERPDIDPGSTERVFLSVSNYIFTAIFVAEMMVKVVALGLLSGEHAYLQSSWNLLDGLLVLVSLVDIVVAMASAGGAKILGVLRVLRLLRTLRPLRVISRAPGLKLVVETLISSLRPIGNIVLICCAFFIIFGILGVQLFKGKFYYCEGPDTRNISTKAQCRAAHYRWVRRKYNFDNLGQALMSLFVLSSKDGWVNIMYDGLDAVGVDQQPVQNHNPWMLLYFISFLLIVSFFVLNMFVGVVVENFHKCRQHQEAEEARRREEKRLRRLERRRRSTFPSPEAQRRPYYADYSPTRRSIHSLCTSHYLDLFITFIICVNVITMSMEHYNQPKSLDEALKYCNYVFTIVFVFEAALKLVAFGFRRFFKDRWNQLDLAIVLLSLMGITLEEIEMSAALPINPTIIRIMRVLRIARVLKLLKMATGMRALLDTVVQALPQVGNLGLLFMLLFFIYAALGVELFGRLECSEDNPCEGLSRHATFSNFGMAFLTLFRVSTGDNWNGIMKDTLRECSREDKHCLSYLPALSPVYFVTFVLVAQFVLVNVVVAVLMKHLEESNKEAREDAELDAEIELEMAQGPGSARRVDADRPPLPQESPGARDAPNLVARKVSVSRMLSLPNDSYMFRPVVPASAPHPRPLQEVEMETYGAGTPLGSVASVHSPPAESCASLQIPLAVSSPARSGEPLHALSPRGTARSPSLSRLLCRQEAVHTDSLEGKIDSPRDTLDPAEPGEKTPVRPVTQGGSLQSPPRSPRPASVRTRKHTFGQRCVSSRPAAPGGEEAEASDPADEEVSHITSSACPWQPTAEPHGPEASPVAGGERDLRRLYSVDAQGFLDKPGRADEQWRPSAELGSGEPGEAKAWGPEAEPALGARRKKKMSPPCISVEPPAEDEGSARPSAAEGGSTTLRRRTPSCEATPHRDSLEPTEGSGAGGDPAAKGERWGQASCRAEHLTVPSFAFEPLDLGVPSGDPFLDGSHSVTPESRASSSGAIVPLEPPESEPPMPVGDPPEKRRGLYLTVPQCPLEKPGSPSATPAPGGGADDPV
For `COc1ccc(OC)c(C(=O)c2ccc(C(=O)O)cc2)c1`, the B-score is -3.15. As for `Cc1ccc(C)c(N2CCN(C(=O)CCCCn3c(=O)[nH]c4ccccc4c3=O)CC2)c1`, the B-score was -8.03 (active). For `COc1ccccc1CNC(=O)c1ccc(SC)cc1OC`, the B-score was -2.74. As for `CCN(CC)c1ccc(NC(=O)c2ccc(Cl)nc2)cc1`, the B-score was -0.986. Consider `NC1=NC[C@@H](Cc2ccc(O)cc2)N1CC1CCCCC1`, for which the B-score was 0.0175. As to `CN1CC(c2ccccc2)C2(COc3ccccc3C2=O)C12C(=O)Nc1ccccc12` (centres undefined), the B-score was -2.68. For `CCCCN1C(N)=NC[C@@H]1CC1CCCCC1`, the B-score is 0.078. The value for `CC1(C)S[C@@H]2[C@H](NC(=O)COc3ccccc3)C(=O)N2C1C(=O)OCc1ccccc1` (some centres undefined) was -1.43; that for `O=C(Nc1ccn(Cc2ccccc2F)n1)c1ccc(COc2ccc(Cl)cc2Cl)o1` was -5.79 (active).

As for `CC1(C)C=C2[C@H]3CC[C@@H]4[C@@]5(C)CCC(=O)C(C)(C)[C@@H]5CC[C@@]4(C)[C@]3(C)CC[C@@]2(C(=O)O)CC1`, the B-score was -0.0499. As to `O=C(Nc1ccn(Cc2ccc(F)cc2)n1)c1ccncc1`, the B-score was 0.582.

As to `O=C(CSCc1ccc(Cl)cc1)N1CCN(Cc2ccc3c(c2)OCO3)CC1`, the B-score is -5.77 (active).

For the molecule `CCC(C)NC(=O)CSC1=Nc2ccccc2C2=NC(CCC(=O)NCc3ccco3)C(=O)N12` (centres undefined), the B-score was 0.161. With `O=C(CSc1nnc(-c2ccccc2)o1)N1CCOCC1`, the B-score is -0.483.

Take `COCCNC(=O)Cn1cc(C(=O)c2cccs2)c2ccccc21`: the B-score is 0.167. The same measure for `Cc1nc(C)c(C(=O)N(c2ccc(C)c(C)c2)C(C(=O)NCc2ccco2)c2ccccc2)s1` (centres undefined): -0.655; for `COc1cccc(NC(=O)c2nn(C34CC5CC(CC(C5)C3)C4)cc2[N+](=O)[O-])c1`: -4.14 (active). For the molecule `CC1(OC(=O)CCc2ccccc2)C(=O)C=C2C=C(c3ccc(C#N)cc3)N(CCc3ccccn3)C=C2C1=O` (centres undefined), the B-score was 0.634. As for `CCOc1ccc(C(=O)NC2CCN(C(=O)Nc3ccccc3OC)CC2)cc1`, the B-score is 1.41. As to `CC(C)(C)n1nnnc1C(c1ccc(F)cc1)N1CCN(Cc2ccc3c(c2)OCO3)CC1` (centres undefined), the B-score was -3.16.

Take `CN1CCN(C(=O)C2=C[C@H](c3ccc4c(c3)OCO4)C[C@H](OCc3ccc(CO)cc3)O2)CC1`: the B-score was 0.346. `Cc1cc2cc3c(N)[nH]nc3nc2cc1C`: the B-score was 0.083. For `COc1ccccc1OCCNc1cc(N2CCOCC2)ccc1[N+](=O)[O-]`, the B-score was -0.763. The value for `CCOC(=O)c1cccc(NC(=O)CN(c2ccc(C)cc2)S(=O)(=O)c2c(C)noc2C)c1` was -6.06 (active); that for `COc1cc2c(cc1O)[C@H](Cc1ccc(Oc3cc(C[C@@H]4NCCc5cc(OC)c(O)cc54)ccc3O)cc1)NCC2` was 0.142; that for `COc1cccc(/C=N/NC(=O)c2cccc([N+](=O)[O-])c2)c1OS(=O)(=O)c1ccc(C)cc1` was -6.01 (active). Turning to `Cc1ccc2cc(CCNC(=O)c3c(-c4ccccc4Cl)noc3C)c(=O)[nH]c2c1`, the B-score is -4.54 (active). The same measure for `CC(C)Nc1ncnc2c1nnn2Cc1ccccc1`: 0.849.

Regarding `CC(C)(C)n1nnnc1C(c1ccc(Cl)cc1)N1CCSCC1` (centres undefined), the B-score was -2.81 (active). On to `CC1=NN(C(=O)c2ccccc2Br)C(O)(c2cccnc2)C1` (centres undefined), for which the B-score is 0.377. The same measure for `C=C1C2C[C@H](O)C(C)(C)[C@@]2(O)[C@H](O)C[C@]23C[C@@](C)(O)[C@H](CC[C@H]12)[C@H]3O` (some centres undefined): 0.00132; for `O=C(COc1ccccc1)NCCc1nc2ccccc2[nH]1`: 0.299; for `Clc1ccc(COn2c(-c3ccc(Cl)cc3Cl)nc3ncccc32)cc1`: -5.63 (active).

Consider `COC(=O)CCCC1=CC2=C(c3ccccc3)C(=O)C(C)(OC(=O)C3CCCC3)C(=O)C2=CN1c1ccc(OC)cc1` (centres undefined), for which the B-score is 0.00545. The value for `CCOC(=O)/C=C/CN(C(=O)OC(C)(C)C)S(=O)(=O)N1CC=CC1` was 0.152; that for `COC(C[C@@H]1O[C@@H]1C(=O)[C@@H](C)OCc1ccccc1)OC` was 0.0102; that for `COc1ccc(C(=O)CSc2nnc(COc3ccccc3)n2Cc2ccco2)cc1` was -4.51 (active). Regarding `O=S(=O)(NCc1cccnc1)c1ccc(Cl)nc1`, the B-score was 0.0815.

As for `O=C(NCCCCc1ccccc1)C1CC(c2ccc([N+](=O)[O-])cc2)=NO1` (centres undefined), the B-score is -2.65.

On to `CC1=C(C(=O)Nc2ccccc2)C(c2ccco2)C(C#N)=C(SCC(N)=O)N1` (centres undefined), for which the B-score was -0.16. Turning to `Cc1nc(C(=O)Nc2ccc(Cl)cc2)sc1C1(C)CC(c2ccccc2)=NO1` (centres undefined), the B-score was 0.201. Regarding `O=C(c1cc2sccc2n1Cc1ccc(F)cc1)N1CCc2ccccc21`, the B-score is -3.42. Take `COCCNC(=O)c1ccccc1-c1nc(-c2ccccc2Cl)no1`: the B-score is -0.0406. As to `COC(=O)c1cccc(NC(=O)CSc2nc(C)cc(=O)[nH]2)c1`, the B-score was 0.842.

Consider `Cc1nnc(SCC(=O)N2CCN(c3ccccc3)CC2)n1-c1ccccc1`, for which the B-score is 0.663. With `O=C1N[C@@H](Cc2ccccc2)C(=O)N2[C@@H]3N(S(=O)(=O)c4ccc(F)cc4)c4ccccc4[C@]3(Br)C[C@@H]12`, the B-score was 0.27. The same measure for `COC(=O)c1cc(OC)ccc1-c1ccc(OC)cc1`: 0.191; for `CC1CC(C)CN(CC(=O)N2c3ccccc3CCc3ccccc32)C1` (centres undefined): -3.85. As to `COc1cc(C2OC(c3cc(OC)c(OC)c(OC)c3)C(C)C2C)cc(OC)c1OC` (centres undefined), the B-score was -2.38. In the case of `CSc1cccc(NC(=O)CSc2ccccc2)c1`, the B-score was -6.09 (active). In the case of `O=[N+]([O-])c1ccc(NCCCN2CCOCC2)c(Cl)c1`, the B-score is 0.715.

For `C=CCSc1nnc2c(n1)-c1cccc3cccc-2c13`, the B-score is 0.673. `CSc1ccc(S(=O)(=O)NC2CCCCC2)cc1`: the B-score was -0.215. As for `COc1ccccc1NC(=S)NC(=O)C(C)C`, the B-score is 0.35. For the molecule `CCC1(CC)Cc2ccccc2-c2nc3ccccc3c(=O)n21`, the B-score is -0.963. Take `COc1cc(NS(=O)(=O)c2ccc(N=Cc3c(C)[nH]n(-c4ccccc4)c3=O)cc2)nc(OC)n1`: the B-score is 1.56. As for `Cc1ccc(Cn2c(NC(=O)c3ccco3)nc3ccccc32)cc1`, the B-score is 1.58. The same measure for `O=C1N=C2SCCN2/C1=C\c1c(Cl)cccc1Cl`: -7.62 (active). The same measure for `O=C(C1=C[C@H](c2ccc(C(F)(F)F)cc2)C[C@H](OCc2ccc(CO)cc2)O1)N1CCN(Cc2ccccc2)CC1`: -0.906.
